Screening data from PubChem BioAssay.
This is a sample that favours compounds with a hit; in the whole collection about 2% have one here.
Rin1 Abl inh: blocks binding of human Rin1 to Abl; P00519+Q13671; TR-FRET Rin1/Abl binding, biochemical; inhibition, % at 7.35 µM; 360,000 tested, 0.4% active; in the data active = inhibition above about 5%, passing the limit was not always enough
MBD2 inh: blocks human MBD2 binding to methylated DNA; 370,000 tested, 0.31% active; AID 686964; Q9UBB5; inhibition, % at 4.4 µM; TR-FRET, MBD2 binding to methylated oligonucleotide; in the data active = inhibition above about 13%
UHRF1 binding: UHRF1 methyl-DNA binding inhibition; Q96T88; UHRF1 binding to methylated oligo, TR-FRET; inhibition, % at 4.4 µM; 370,000 tested, 0.75% active; AID 687016; in the data active = inhibition above about 21%;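 also: UHRF1 SRA domain binding a hemimethylated CpG hairpin DNA probe; 0% = median of test compound wells and 100% = reference inhibitor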
Target sequence (Q96T88 whole entry, looked up, the tested form may be a part): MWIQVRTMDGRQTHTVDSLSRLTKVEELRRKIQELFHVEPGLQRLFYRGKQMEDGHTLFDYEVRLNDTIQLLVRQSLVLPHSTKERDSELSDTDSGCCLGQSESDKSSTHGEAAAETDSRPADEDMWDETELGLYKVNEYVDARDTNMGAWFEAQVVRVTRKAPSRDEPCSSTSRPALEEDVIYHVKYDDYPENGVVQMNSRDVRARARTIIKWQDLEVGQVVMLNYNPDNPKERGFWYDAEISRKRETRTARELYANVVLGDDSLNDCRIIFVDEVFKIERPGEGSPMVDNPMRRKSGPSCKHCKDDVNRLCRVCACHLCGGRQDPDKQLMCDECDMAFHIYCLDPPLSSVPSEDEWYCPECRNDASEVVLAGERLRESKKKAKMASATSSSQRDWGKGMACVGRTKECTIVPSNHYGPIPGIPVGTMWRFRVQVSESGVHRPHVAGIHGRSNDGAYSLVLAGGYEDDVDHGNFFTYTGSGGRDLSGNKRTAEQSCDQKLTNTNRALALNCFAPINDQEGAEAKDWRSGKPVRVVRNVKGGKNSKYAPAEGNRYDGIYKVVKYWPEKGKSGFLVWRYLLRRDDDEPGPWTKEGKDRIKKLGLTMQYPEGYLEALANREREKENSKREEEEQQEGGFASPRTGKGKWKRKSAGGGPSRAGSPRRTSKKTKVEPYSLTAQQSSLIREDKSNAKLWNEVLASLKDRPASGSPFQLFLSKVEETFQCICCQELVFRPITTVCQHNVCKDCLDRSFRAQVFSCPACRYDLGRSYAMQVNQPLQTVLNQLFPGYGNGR
TCR-CD3 inh: blocks the human TCR-CD3 interaction; TAMRA-labeled TCR probe fluorescence, biochemical; 360,000 tested, 0.37% active; inhibition, % at 9.4 µM; in the data active = inhibition above about 19%;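 also: recombinant mutant TCR 2C K166C tagged with TAMRA read by polarization; 0% = receptor in buffer alone and 100% = receptor with positive control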
LEDGF integ inh: blocks HIV-1 LEDGF/p75-dependent DNA integration. inhibition, % at 3.7 µM. TR-FRET IN-LEDGF/p75 DNA integration, Eu/Cy5. 370,000 tested, 0.64% active;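 active = inhibition above the screen-wide mean plus 3 SD, cut at about 13% in these data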;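 also: signal is the Cy5 over europium emission ratio at 671 and 618 nm; 0% = plate median of compound wells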
Active calls of the source: *.

Results for CCCCn1c(N)c(N(CC(C)C)C(=O)c2cc3c(s2)CCCCC3)c(=O)[nH]c1=O ?
Rin1 Abl inh: -4; MBD2 inh: -3; UHRF1 binding: 57*; TCR-CD3 inh: -1; LEDGF integ inh: 1

How did Cc1ccc(S(=O)(=O)N(C)C)cc1NC(=O)COC(=O)/C=C/c1ccc(F)cc1 do in these assays?
Rin1 Abl inh: 1; MBD2 inh: -1; UHRF1 binding: 35*; TCR-CD3 inh: 0; LEDGF integ inh: 4

Results for C[C@@H]1CN([C@@H](C)CO)S(=O)(=O)c2ccc(C#CC3CCCCC3)cc2O[C@@H]1CN(C)Cc1cccnc1 ?
Rin1 Abl inh: 1; MBD2 inh: 11; UHRF1 binding: 24*; TCR-CD3 inh: 4; LEDGF integ inh: 2

How did CCn1c2c(n(C(C)=O)c1=O)C[C@@H](c1ccccc1)[C@@H](C)[C@@H](C(=O)N1CCCC1)C2 do in these assays?
MBD2 inh: -3; UHRF1 binding: -1; TCR-CD3 inh: 6; LEDGF integ inh: 2

How did CCCCCCCCN1C(=O)[C@@H](CC(=O)N2CCN(C(=O)c3ccco3)CC2)C[C@@]2(C(=O)OC)C1=C[C@H](C(C)C)O[C@@H]2C1CC1 do in these assays?
MBD2 inh: -2; UHRF1 binding: 3; LEDGF integ inh: 3

How did CCn1cc(CN2CCC(n3nccc3NC(=O)Cc3ccccc3)CC2)c(C)n1 do in these assays?
Rin1 Abl inh: 1; MBD2 inh: -9; UHRF1 binding: -1; TCR-CD3 inh: 2; LEDGF integ inh: 3

How did COc1ccc2ccccc2c1CN1CCN(c2ncc(Cc3ccccc3)cn2)CC1 do in these assays?
MBD2 inh: 2; UHRF1 binding: 2; TCR-CD3 inh: 1; LEDGF integ inh: -2

How did CC(=O)c1cccc(NC(=O)C2(c3ccccc3)CC2(Cl)Cl)c1 (stereo not drawn) do in these assays?
Rin1 Abl inh: -2; MBD2 inh: 4; UHRF1 binding: 25*; TCR-CD3 inh: 6; LEDGF integ inh: -1

Results for CCc1ccc(CN(C(=O)c2ccco2)C2CCS(=O)(=O)C2)cc1 (stereo not drawn) ?
Rin1 Abl inh: 0; MBD2 inh: -6; UHRF1 binding: 2; TCR-CD3 inh: -4; LEDGF integ inh: -2

What do the screens show for `CC1=C(C(=O)N(C)C)CC(CC(=O)NCCc2ccccn2)C(=O)N1Cc1ccc(C(C)(C)C)cc1` (stereo not drawn)?
Rin1 Abl inh: -2; MBD2 inh: 5; UHRF1 binding: 21*; TCR-CD3 inh: -7; LEDGF integ inh: -1

What do the screens show for `CC(C)C[C@@H](CN)NC(=O)c1nc[nH]c1C(=O)N[C@@H](Cc1c[nH]c2ccccc12)C(=O)CNC[C@H](C)NC(=O)c1nc[nH]c1C(=O)N[C@@H](C)C(=O)O`?
Rin1 Abl inh: 0; MBD2 inh: 12; UHRF1 binding: 24*; TCR-CD3 inh: -1; LEDGF integ inh: -1

Results for CN(C)C1=NCCN1CCC1CCCC1 ?
Rin1 Abl inh: -2; MBD2 inh: 0; UHRF1 binding: 0; TCR-CD3 inh: 4; LEDGF integ inh: 0

How did COC(=O)[C@]12C[C@H](CC(=O)NCc3ccc(C)o3)C(=O)N(Cc3ccc4c(c3)OCO4)C1=C[C@H](COCc1ccccc1)O[C@@H]2C do in these assays?
MBD2 inh: -2; UHRF1 binding: 3; TCR-CD3 inh: 8; LEDGF integ inh: 1

How did CN1C2=C(C(=O)CC(C)(C)C2)C(c2cccs2)C2=C1CC(C)(C)CC2=O do in these assays?
Rin1 Abl inh: -1; MBD2 inh: 4; UHRF1 binding: -2; TCR-CD3 inh: 5; LEDGF integ inh: -1

Results for O=C(NC1CCN(S(=O)(=O)c2cccc([N+](=O)[O-])c2)CC1)C1CCCCC1 ?
Rin1 Abl inh: 1; MBD2 inh: 3; UHRF1 binding: 1; TCR-CD3 inh: -4; LEDGF integ inh: 3

What do the screens show for `COc1ccc(N(C)S(=O)(=O)c2cccc(C(=O)N(C)Cc3ccc(C)o3)c2)cc1`?
Rin1 Abl inh: 5; MBD2 inh: -1; UHRF1 binding: 0; TCR-CD3 inh: 5; LEDGF integ inh: -1

What do the screens show for `CC(C)C[C@@H](CNCC(=O)[C@H](Cc1c[nH]c2ccccc12)NC(=O)c1[nH]cnc1C(=O)N[C@@H](C)CN)NC(=O)c1nc[nH]c1C(=O)N[C@@H](Cc1ccccc1)C(=O)O`?
Rin1 Abl inh: -1; MBD2 inh: 12; UHRF1 binding: 21*; TCR-CD3 inh: 11; LEDGF integ inh: -1
